{
  "source": "PubChem BioAssay (Tox21)",
  "note": "Inconclusive results are not listed. Active and inactive are the calls of the source. Calls come from the whole dose curve; as a rule, active = well fitted cell-killing curve with a large enough effect in the repeat runs; inconclusive = weak or mixed curves, or effect the other way; inactive = no such curve, though single readings can be large or run the other way. % is set by controls: 0 for no effect and ±100 for the full control effect; potency is the fitted concentration of half-maximal effect.",
  "data": [
    {"assay": "qHTS assay to identify small molecule antagonists of the thyroid receptor (TR) signaling pathway - cell viability counter screen (AID 743064); note: nearly all actives have a fitted effect of over 50% in size", "settings": "GH3.TRE-Luc viability, CellTiter-Fluor, 24 h; series mostly up to 70.3 µM; activity change, negative = cytotoxic: at the top concentration", "method_in_brief": "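GH3.TRE-Luc rat pituitary cells dosed after 4 hr plating, co-stimulated with T3 at 1 nM final, incubated 23.5 h at 37 C. Viability measured in the same wells by CellTiter-Fluor fluorescence after 30 min further at 37 C.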", "values": [
      {"smiles": "CCC(=O)Oc1ccc(/C(CC)=C(\\CC)c2ccc(OC(=O)CC)cc2)cc1", "Potency": "54.5 µM (active)"},
      {"smiles": "Cc1cc(O)c(C(C)C)cc1Cl", "activity change, negative = cytotoxic": "11.6% (inactive)"},
      {"smiles": "CCCOC(=O)c1ccc(C(=O)OCCC)nc1", "activity change, negative = cytotoxic": "25.5% (inactive)"},
      {"smiles": "COCC(O)CO", "note": "(stereo not drawn)", "activity change, negative = cytotoxic": "-3.55% [at 95 µM] (inactive)"},
      {"smiles": "OC/C(Br)=C(\\Br)CO", "activity change, negative = cytotoxic": "-3.95% (inactive)"},
      {"smiles": "O=C1OCCN1/N=C/c1ccc([N+](=O)[O-])o1", "activity change, negative = cytotoxic": "-17.1% (inactive)"},
      {"smiles": "CCC(Cc1ccccc1)(C(=O)c1ccc(N2CCOCC2)cc1)N(C)C", "note": "(stereo not drawn)", "activity change, negative = cytotoxic": "-1.95% (inactive)"},
      {"smiles": "CCn1nc(C)c2c1C(=O)NCC(c1ccc(O)cc1)=N2", "activity change, negative = cytotoxic": "25.2% (inactive)"},
      {"smiles": "Cc1cc(C(=C2C=CC(=Nc3ccc(S(=O)(=O)O)cc3S(=O)(=O)O)C=C2)c2ccc(Nc3ccc(S(=O)(=O)O)cc3)cc2)ccc1N", "activity change, negative = cytotoxic": "-3.36% (inactive)"},
      {"smiles": "C1COCO1", "activity change, negative = cytotoxic": "1.91% (inactive)"},
      {"smiles": "NC(=O)Nc1ccc(Cl)cc1", "activity change, negative = cytotoxic": "2.27% (inactive)"},
      {"smiles": "CCOC(=O)/C=C/C(=O)O", "activity change, negative = cytotoxic": "10.2% (inactive)"},
      {"smiles": "CN1C(=O)CC(C)(c2ccccc2)C1=O", "note": "(stereo not drawn)", "activity change, negative = cytotoxic": "-3.2% (inactive)"},
      {"smiles": "ON(Cc1ccccc1)Cc1ccccc1", "activity change, negative = cytotoxic": "1.51% (inactive)"},
      {"smiles": "Nc1ccc(S(=O)(=O)O)c(N)c1", "activity change, negative = cytotoxic": "-2.31% (inactive)"},
      {"smiles": "Oc1ccc(Nc2ccccc2)cc1", "Potency": "54.5 µM (active)"},
      {"smiles": "CNC(=O)N(c1ccccc1)c1ccccc1", "activity change, negative = cytotoxic": "-0.0724% [at 95 µM] (inactive)"},
      {"smiles": "CCC(C(=O)OCCN(CC)CC)c1ccccc1", "note": "(stereo not drawn)", "activity change, negative = cytotoxic": "-0.18% (inactive)"},
      {"smiles": "O=C(O)C(Cc1cc(I)c(O)c(I)c1)c1ccccc1", "note": "(stereo not drawn)", "activity change, negative = cytotoxic": "-1.79% (inactive)"},
      {"smiles": "[O]=[Bi]", "activity change, negative = cytotoxic": "1.51% [at 8.44 µM] (inactive)"},
      {"smiles": "CCCOCCOCCO", "activity change, negative = cytotoxic": "12.1% (inactive)"},
      {"smiles": "CC(C)=CC=O", "activity change, negative = cytotoxic": "0% [at 95 µM] (inactive)"},
      {"smiles": "O=C(NCCCN1CCOCC1)c1ccc(Cl)cc1", "activity change, negative = cytotoxic": "14.8% (inactive)"},
      {"smiles": "CC1(C)O[C@@H]2C[C@H]3[C@@H]4CCC5=CC(=O)C=C[C@]5(C)[C@H]4[C@@H](O)C[C@]3(C)[C@]2(C(=O)CO)O1", "activity change, negative = cytotoxic": "-23.1% (inactive)"},
      {"smiles": "CCN(CC)CCNC(=O)c1ccc(NC(C)=O)cc1", "activity change, negative = cytotoxic": "14.1% (inactive)"},
      {"smiles": "O=[N+]([O-])c1cccc(S(=O)(=O)NCCNS(=O)(=O)c2cccc([N+](=O)[O-])c2)c1", "activity change, negative = cytotoxic": "-1.26% (inactive)"},
      {"smiles": "CN(C)C(=O)Nc1ccc(Oc2ccc(Cl)cc2)cc1", "activity change, negative = cytotoxic": "-18% (inactive)"},
      {"smiles": "O=S(=O)(c1ccccc1)c1ccc(Cl)cc1", "activity change, negative = cytotoxic": "23.6% (inactive)"},
      {"smiles": "CO[C@H]1C=CO[C@@]2(C)Oc3c(C)c(O)c4c(O)c(c5c(c4c3C2=O)=NC2(CCN(CC(C)C)CC2)N=5)NC(=O)/C(C)=C\\C=C/[C@H](C)[C@H](O)[C@@H](C)[C@@H](O)[C@@H](C)[C@H](OC(C)=O)[C@@H]1C", "Potency": "29.8 µM (active)"},
      {"smiles": "CC(=O)OCC(=O)[C@H]1CC[C@H]2[C@@H]3CCC4=CC(=O)CC[C@]4(C)[C@H]3CC[C@]12C", "activity change, negative = cytotoxic": "13.8% (inactive)"},
      {"smiles": "COc1cc2[nH]c(=O)[nH]c(=O)c2cc1OC", "activity change, negative = cytotoxic": "-5.55% [at 32.5 µM] (inactive)"},
      {"smiles": "CC(CCc1ccc2c(c1)OCO2)NN", "note": "(stereo not drawn)", "activity change, negative = cytotoxic": "-7.69% (inactive)"},
      {"smiles": "CC1CN(c2cc3c(cc2F)c(=O)c(C(=O)O)cn3-c2ccc(F)cc2F)CCN1", "note": "(stereo not drawn)", "activity change, negative = cytotoxic": "-9.94% (inactive)"},
      {"smiles": "CC(=O)Nc1ccccc1C", "activity change, negative = cytotoxic": "-8.67% [at 95 µM] (inactive)"},
      {"smiles": "CCOC(=N)CC(=O)OCC", "activity change, negative = cytotoxic": "0.794% (inactive)"},
      {"smiles": "Nc1ccc(S(=O)(=O)O)cc1", "activity change, negative = cytotoxic": "1.69% [at 95 µM] (inactive)"},
      {"smiles": "CC1=C(C=O)C(C)(C)CCC1", "activity change, negative = cytotoxic": "-7.35% (inactive)"},
      {"smiles": "COC(OC)(C(=O)c1ccccc1)c1ccccc1", "activity change, negative = cytotoxic": "-3.43% (inactive)"}
    ]}
  ]
}
